Reference: PubChem BioAssay

experiment: small-molecule microarray binders of probe aEGFR, primary screen, biochemical, biotinylated probe, 635/667 nm fluorescence (AID 1097); details: higher = more signal;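 further: probe is a biotinylated anti-EGFR antibody binding compounds printed on slides; score combines fluorescence near 667 nm and signal to noise of each spot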

Row | Structure (SMILES) | composite z-score
1 | CO[C@@H]1COC(=O)CC=C[C@@H](C)[C@H](OC)COC(=O)CC=C[C@H]1C | -0.158
2 | O=C1O[C@H](c2ccccc2)[C@H](c2ccccc2)N2[C@H]1[C@@H](C(=O)Nc1nc3ccccc3s1)[C@]1(C(=O)Nc3ccc(C#CC4(O)CCCCCC4)cc31)[C@H]2c1ccc(O)cc1 | -0.0214
3 | O=C1O[C@@H](c2ccccc2)[C@@H](c2ccccc2)N2[C@@H](c3ccccc3OCCO)[C@]3(C(=O)Nc4ccc(C#CC5=CCCCC5)cc43)[C@@H](C(=O)O)[C@H]12 | -0.0321
4 | O=C1O[C@@H](c2ccccc2)[C@@H](c2ccccc2)N2[C@@H](c3ccc(O)cc3)[C@]3(C(=O)Nc4ccccc43)[C@@H](C(=O)N3CCN(c4ncccn4)CC3)[C@H]12 | -0.179
5 | C[N+](C)(C)CCCCNC(=O)[C@@H]1C[C@@H]2C(=O)N3CCC[C@H]3C(=O)N2[C@@H]1c1cccc(OCCO)c1 | 0.0051
6 | C=CC[C@@]1(C(=O)N2CCOCC2)N=C(c2ccc(OCCCO)cc2)O[C@@H]1c1ccccc1 | -0.0728
7 | CCC#CCN(Cc1ccccc1Br)[C@H](/C=C/c1ccccc1)[C@@H](O)Cc1ccccc1 | -0.458
8 | O=C(NCc1ccccc1)c1ccc(Br)cc1[N+](=O)[O-] | -0.0353
9 | CC(C)N1CC=CC23O[C@@H]4/C=C\CCCOC(=O)C4[C@H]2C(=O)N(CCCCCO)[C@@H]3C1=O (stereo not given in full) | -0.364
10 | O=C1OCC=C[C@H]2OC34C=CCN(Cc5ccccc5)C(=O)[C@H]3N(CCO)C(=O)[C@@H]4[C@@H]12 (stereo not given in full) | -0.172
11 | O=C1O[C@H](c2ccccc2)[C@H](c2ccccc2)N2[C@H]1[C@@H](C(=O)NC[C@H](O)c1ccccc1)[C@]1(C(=O)Nc3ccc(C#CC4=CCCCC4)cc31)[C@H]2c1ccc(OCCO)cc1 | -0.0494
12 | COc1ccc(-c2ccccc2[C@@H]2N[C@H](C(=O)O)CC[C@H]2C)cc1 | 0.0068
13 | CCOC(=O)C[C@H]1[C@H](OC(=O)c2cc3ccccc3oc2=O)[C@@H](NC(=O)C2CCCCC2)c2cc(OCCCO)ccc2N1C(=O)c1ccc2ccccc2n1 | -0.154
14 | NC(=O)NCC#Cc1ccc2c(c1)[C@]1(C(=O)N2)[C@H](C(=O)N2CCCCCCC2)[C@H]2C(=O)O[C@H](c3ccccc3)[C@H](c3ccccc3)N2[C@@H]1c1ccccc1OCCO | 1.3
15 | Cc1ccc(N2C(=O)c3ccccc3[C@@H](C(=O)NCc3ccccc3)[C@@H]2c2ccc(CO)cc2)nc1 | -0.166
16 | COC(=O)C(CC#Cc1ccc2c(c1)[C@]1(C(=O)N2)[C@H](C(=O)N2CCCCCCC2)[C@H]2C(=O)O[C@H](c3ccccc3)[C@H](c3ccccc3)N2[C@@H]1c1ccc(O)cc1)C(=O)OC | -0.221
17 | COc1ccc([Si](C)(C)[C@@H]2[C@@H](CCO)O[C@]3(C(=O)N(Cc4ccc(NC(=O)[C@H](C)O)cc4)c4ccccc43)[C@H]2C)cc1 | -0.102
18 | C=CCNC(=O)[C@@H]1[C@H]2C(=O)O[C@H](c3ccccc3)[C@H](c3ccccc3)N2[C@H](c2ccc(OCCO)cc2)[C@@]12C(=O)N(C(=O)OCCOC)c1ccc(C#CC3(O)CCCCCC3)cc12 | 0.108
19 | CC1CC/C=C\[C@H]2OC34C=CCN(Cn5nnc6ccccc65)C(=O)[C@H]3N(C(C)CO)C(=O)[C@@H]4C2C(=O)O1 (stereo not given in full) | -0.19
20 | COc1ccc([Si](C)(C)[C@H]2[C@H](CC(=O)N(CCO)Cc3ccccc3)O[C@@]3(C(=O)N(C)c4ccccc43)[C@@H]2C)cc1 | -0.0987
21 | CO[C@H]1COC(=O)[C@H](CCSC)NC(=O)CC=C[C@@H](C)COC(=O)[C@@H](OCc2ccccc2)C=C[C@@H]1C | -0.0131
22 | C=CCOC(=O)[C@@H]1[C@H]2C(=O)O[C@H](c3ccccc3)[C@H](c3ccccc3)N2[C@H](c2ccc(OCCOC(=O)[C@H]3C[C@H]4C(=O)N[C@@H](CCCCNC(C)=O)C(=O)N4[C@H]3c3ccc(O)cc3)cc2)[C@@]12C(=O)Nc1ccc(I)cc12 | 0.0333
23 | O=[N+]([O-])c1ccc(C[n+]2ccc3ccc(O)cc3c2)o1 | -0.0867
24 | COCCOC(=O)N1C(=O)[C@@]2(c3cc(C#CC4=CCCCC4)ccc31)[C@H](C(=O)NC[C@H](O)c1ccccc1)[C@H]1C(=O)O[C@H](c3ccccc3)[C@H](c3ccccc3)N1[C@@H]2c1ccccc1OCCO | -0.0316
25 | CCOC(=O)C1=CC[C@@H](c2ccc(-c3ccc(OCc4ccccc4)cc3)c(OC)c2)N(S(=O)(=O)c2ccc(C)cc2)[C@H]1c1ccccc1 | -0.0255
